Experimental data taken from the supplement of paper PMC10681739.

Assays:
ETS1 [1] = target: T1, ETS1 (UniProt P14921); experiment: ETS1 binding intensity (PBM fluorescence), ETS1 alone (arbitrary fluorescence units); higher = stronger binding; settings: ETS1 concentration 1 nM; RUNX1 concentration 0 nM
T1 sequence: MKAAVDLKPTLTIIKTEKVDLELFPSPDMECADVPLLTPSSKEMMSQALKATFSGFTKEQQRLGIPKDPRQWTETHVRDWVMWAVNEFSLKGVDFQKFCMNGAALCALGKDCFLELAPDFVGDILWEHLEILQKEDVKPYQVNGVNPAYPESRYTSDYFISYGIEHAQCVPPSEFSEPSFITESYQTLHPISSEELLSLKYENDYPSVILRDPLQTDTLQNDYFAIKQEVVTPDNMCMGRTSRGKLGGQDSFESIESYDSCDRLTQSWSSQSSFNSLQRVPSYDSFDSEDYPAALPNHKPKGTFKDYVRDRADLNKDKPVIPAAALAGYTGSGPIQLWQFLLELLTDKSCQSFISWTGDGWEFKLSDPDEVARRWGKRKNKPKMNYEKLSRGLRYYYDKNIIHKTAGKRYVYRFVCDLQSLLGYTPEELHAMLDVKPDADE

ETS1 [2] = target: T1, ETS1; experiment: ETS1 binding intensity (PBM fluorescence) in presence of RUNX1, normalised to ETS1-only experiment (arbitrary fluorescence units); higher = stronger binding; settings: ETS1 concentration 1 nM; RUNX1 concentration 25 nM

Sequence | ETS1 binding intensity (ETS1 [1]) | ETS1 binding intensity (ETS1 [2])
AGTGTAAACACGGAAGTGGCCGCAGGGGTGGGGGAT | 1820 | 2690
GGCGGCCTCAACTTCCGCGGTGGGACTCCGGAGCAG | 503 | 445
CTCAGCGGAAGAGCGGGCCTCTGGGCCGCAGTGACC | 478 | 430
GCCACCGTATTTCCGCGTTTTTCGCGGTAGGCGGGA | 465 | 576
AGCCAGGAAATCCGCACCTACACAGCCCAACCACAG | 582 | 435
GGAGGAAGGCAGGAAAGAAAGAGGTGGTTTCGGCAC | 605 | 762
GAATGACAGGAAGATGATTAGTGATAGTGGGTTTGG | 740 | 880
GGGGGAATGTAGGAAGTATCATCGCCCACAAGAAAG | 644 | 807
GAAACCTCACTCTGAGGATGTGGGTTCTGCCTTCTT | 522 | 1710
AGCGGCTTCCTGCTGGGCTTTTGCACTCCCCACAAC | 510 | 523
CAACAAGAGGAAATCAGAAACACTGAAGCCACAGCT | 420 | 463
GACGCTCTCTTCCTGTCTTTGTGGCTCCAGAAAGGC | 830 | 630
GCGCACACATGCTTCCTGTGGTGACTGGGCGCTTCA | 527 | 512
ACAGGAAGTGAGGCTGTGAGGAGTTTGTGGTGTGTA | 2080 | 4960
CCAGGATGTAGTTTGGCCACTATTGAGTGGTTTGTT | 448 | 502
CCGCCCTCCACCGAGTTCCGGCCACAGAGCGGGCCC | 536 | 547
CGTAGCGAGGAGCGGAAAACGCGGTAACCAAGGCGG | 732 | 1050
GTGACCCAATACTTCCTGCCACAATACTGAGAACTC | 841 | 702
GGCCGGGGACGGAAGGCGGGCCCGCAGCAGATCCTG | 475 | 362
GGGCCCCCGGAAAGAGCTTTGACCGCTCGAGCCTGC | 456 | 489
ACAGATGGTCCGGAACTTCAGAAAACCACTCATTGT | 583 | 592
CATTCCCGAGAGACTTCCGCGCCGCAGTTTCCCTGC | 523 | 380
TCTGGGCTGACTTCCTGGCTTCGTCCCACAACTTCA | 668 | 617
ACTTCCAGGAAGCCCCATAGTCCAGAAACCCACACA | 493 | 402
GGCTTGCCAAGAGGAAATTTGAAGCCACAATAACAT | 808 | 951
ACCCAGGGGACTTCCTGGCTCAGTGCCACAACCCAG | 545 | 393
ACCTTCCTTCCTGCCTCCCTTGTGGCTCCAGTCCAC | 552 | 312

Sequence | ETS1 binding intensity (ETS1 [1]) | ETS1 binding intensity (ETS1 [2])
GCAGGCGTGCGCTTCCGCTCCAACCCGCGCACTTCG | 1110 | 1100
CTGAGACCTCGGGCAGGATGTGGCTTCCCCAGAGTT | 4700 | 7460
ATGACTTCGAGGAAGTCTTCAGAAACCACAGGCTGA | 405 | 1430
TTTGCACACATCCTGGCCTCCGCCTGACCACCTCCT | 483 | 586
CGAGTCAGGAAATCACAGCTCTGCGGGTGGGCTCCT | 458 | 623
GGAGCAACCGGCCGGATACCGCCACAGCCCTGGCAG | 1720 | 1400
GCGCGGCTCAGGAAGCGACGCGGTTCAGGGAGCGAA | 707 | 577
GAACCCAGGTCTGCTTCCTGTGGCCACCATCTGTGC | 761 | 684
GGATGGCGGAAGAGGCGGCTGAGGCCGCAGGACGTG | 4630 | 4800
CTAGTTTCCTGTGGCTGCTATGACAAATGACCACAG | 403 | 474
GCTTTGCAGTTTCCTCTATGGAACACCACACACAGT | 621 | 499
AGAGGAAGTAAATTCTAACAGTGGAAACCACAGATT | 647 | 2290
TGCGCCAGCCTTCCTGTCGTGGTCACCGGTGGCAGC | 446 | 400
GGTTGCCCCCTTCCTCTCTGTGGCACACACAGACCT | 474 | 345
ATACATACAGGATGACATTTGTCCTGTGGGCACCAG | 495 | 515
CCAGATTAGGAAACCCACCCGGCCCACAAAAAGCGG | 445 | 302
ACCTCTTCCGAGACCCAAAATGCGCGGTCTGGAGAG | 448 | 328
CTTTTTGATTTCCTCAAGCATCCCACAAATACACAG | 539 | 659
CAAAGGGGAACGAGGAAACCGCCAGGGGCGGGGCGG | 485 | 475
TAACCCGGAGCGGAAGGATCCCGCAGCGTGTGCGTA | 681 | 797
AGACCCGGACCGGAACCTTGGCGCGGTGACGCTAGT | 1050 | 975
CAGTTCCAGGAAGCAGCCCCAAGCTTGTGGCCCTGA | 526 | 305
GTGCGGAAGCGCGCCAAGGCACGTGACCGCTTCTGT | 381 | 475
GCGTTTCCCCCTTGGGGTTATAGCAACCACCTCCTC | 479 | 358
CTTCGCCGCTTCCAGGAAGGGCCACAACGGCCGTCG | 563 | 483
GTAGCCGGGTGTTCCGGAGCGCTGCGGGCAAAGCAG | 387 | 539
